Records with an inconclusive call do not appear. A call without a number means that no potency is given here. Activity calls are given as the source filed them. The call rests on the fitted dose curve.
assay: Natriuretic polypeptide receptor (hNpr1) antagonism - Pilot counterscreen GloSensor control cell line (AID 1347045); conditions: HEK293 cGMP GloSensor cells, SNP-stimulated luminescence, 20 min; series mostly up to 38.3 µM
How it was run: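 Control counterscreen: luciferase cGMP-biosensor HEK293 cells (no Npr1) received compound for 30 min at room temperature after GloSensor substrate loading. Luminescence was measured before and 20 min after soluble guanylyl cyclase activation by 50 uM nitroprusside.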

Structure (SMILES)	Potency
O=C1OC(=O)C2C3CCC(O3)C12 (stereo not drawn)	inactive
Oc1cc2c(cc1O)C(c1ccccc1)CNCC2 (stereo not drawn)	inactive
COc1cc(/C=C(\C#N)C(=O)c2ccc(O)c(O)c2)cc(I)c1O	inactive
COc1cc(N)c(Cl)cc1C(=O)OCCN1CCCCC1	inactive
O=C(O)/C(=C/c1c(C(=O)O)[nH]c2cc(Cl)cc(Cl)c12)c1ccccc1	inactive
NC1C=CC=C(C(=O)O)C1 (stereo not drawn)	inactive
CSC(=N)N	inactive
CCCCCCCCCC[Si](C)(C)CCC(=O)NC(Cc1ccc(C)cc1)c1ccccc1 (stereo not drawn)	inactive
C[N+](C)(C)CC=O	inactive
N=C(N)SCCc1cnc[nH]1	inactive
CC(C)[C@@H]1CC[C@@H](C)C[C@@H]1P(=O)(c1ccccc1)c1ccccc1	inactive
Nc1ccc2c3c(cccc13)C(=O)NC2=O	inactive
COc1cc2c(CCNC(C)=O)c[nH]c2cc1O	inactive
Cn1cc(C(F)(F)F)nc1-c1ccc(OCC(O)CNCCOc2ccc(O)c(C(N)=O)c2)cc1 (stereo not drawn)	inactive
COc1ccc(-c2cc3ncc(C)n3c(Nc3ncccc3C(N)=O)n2)cc1OC	inactive
NCCCCN	inactive
N=S(=O)(O)Cc1noc2ccccc12	inactive
NCC(O)(CS(=O)(=O)O)c1ccc(Cl)cc1 (stereo not drawn)	inactive
NC(=O)CC[C@H](N)C(=O)O	inactive

Structure (SMILES)	Potency
CN[C@H](CC(=O)O)C(=O)O	inactive
COc1ccc2c(c1)c(CC(=O)O)c(C)n2Cc1ccc(Cl)cc1	inactive
CSC(N)=NCCC[C@H](N)C(=O)O	inactive
NCCS(=O)O	inactive
Nc1nc2c(nc(Br)n2C2OC3COP(=O)(O)O[C@@H]3C2O)c(=O)[nH]1 (stereo partly drawn)	inactive
NCCC1CCCC(CCN)N1 (stereo not drawn)	inactive
NCCCCN=C(N)N	inactive
O=C(c1ccc2c(c1)OCCO2)N1CCCCC1	inactive
CN1CCN(c2nc3cc(C(F)(F)F)ccc3n3cccc23)CC1	inactive
Oc1cc(O)c2c(c1)O[C@H](c1ccc(O)c(O)c1)[C@@H](O)C2	inactive
CC(=O)[C@H]1CCC2C3CC=C4C[C@@H](OS(=O)(=O)O)CC[C@]4(C)C3CC[C@@]21C (stereo partly drawn)	inactive
CN(C)C(=O)/N=N/C(=O)N(C)C	inactive
CNC(=O)c1cc2c(cn1)[nH]c1ccccc12	inactive
N=C(N)c1ccc(OCCCCCOc2ccc(C(=N)N)cc2)cc1 (tested in a mixture with another compound)	inactive
CCCn1c(=O)c2c(ncn2C)n(CCC)c1=O	inactive
C=C1C[C@@]23CC[C@H]4[C@@](C)(CCC[C@@]4(C)C(=O)O)[C@@H]2CC[C@]1(O)C3	inactive
OC[C@H]1O[C@H](n2cnc3c(N[C@H]4CCC[C@@H]4O)ncnc32)[C@H](O)[C@@H]1O	inactive
Cc1nc(N=Nc2ccc(C(=O)O)cc2)c(COP(=O)(O)O)c(C=O)c1O	inactive
O=C(O)C1=CCCN(CCON=C(c2ccccc2)c2ccccc2)C1	inactive

From PubChem BioAssay (NCATS)
